Measured values as given in PubChem BioAssay (NCATS).
Records with an inconclusive call do not appear. The source made the active and inactive calls. Unless noted, the call rests on the fitted dose curve; in most records, active means well fitted curve in the direction sought with a large enough effect; inconclusive means small, poorly fitted or top-dose-only effect, or another doubt; inactive means no such curve, though single readings can be large; an effect the other way counts as inactive or inconclusive. Where a SMILES comes first, the peptide text is derived from it.

How the values were obtained:
OV90 = assay: Primary qHTS to identify gynecologic anti-cancer compounds using libraries of approved drugs and bioactive compounds (AID 1345084); settings: Gynecologic cancer cell panel viability, ATPlite luminescence, 48 h; series mostly up to 57.5 µM; further: on the % scale 0 is the no-effect control and ±100 the full control effect; nearly all actives have a fitted effect of over 55% in size
How it was run: (§1)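 Cell viability after 48 h drug treatment, ATPlite luminescence readout; five doses.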

PA-1 = assay: as above; settings: Gynecologic cancer cell panel viability, ATPlite luminescence, 48 h; series mostly up to 57.5 µM
How it was run: as §1

Tov-21-G = assay: as above; settings: Gynecologic cancer cell panel viability, ATPlite luminescence, 48 h; series mostly up to 57.5 µM
How it was run: as §1

Tov112D = assay: as above; settings: Gynecologic cancer cell panel viability, ATPlite luminescence, 48 h; series mostly up to 57.5 µM
How it was run: as §1

SKOV3 = assay: as above; settings: Gynecologic cancer cell panel viability, ATPlite luminescence, 48 h; series mostly up to 57.5 µM
How it was run: as §1

[1] = Drug repurposing screens with cells derived from glioblastoma tumor samples (AID 1345199); settings: GBM patient neurospheres viability, ATP luminescence, 48 h; further: nearly all actives have a fitted effect of over 40% in size; further: potency means the concentration at half of the fitted maximal effect; on activity, negative = cell killing: on the % scale 0 is the no-effect control and ±100 the full control effect
How it was run: (§2)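 Four patient lines of CD133+ GBM neurospheres were screened at several concentrations; hits were retested in those lines plus three slower-growing GBM lines, using 48-hour treatment and ATP-based viability.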

astro = assay: as above; settings: viability, ATP luminescence, 48 h; series mostly up to 45.9 µM
How it was run: as §2

[2] = molecular target: Nuclear receptor subfamily 1 group I member 2 (Rattus norvegicus) (UniProt Q9R1A7); assay: qHTS assay for small molecule activators of the rat pregnane X receptor (rPXR) signaling pathway (AID 651751; call rule not given here; further: 0% is about no effect); settings: rPXR reporter cells, luciferase (One-Glo), 24 h
Chain of Nuclear receptor subfamily 1 group I member 2 (Rattus norvegicus) (Q9R1A7 whole entry, looked up): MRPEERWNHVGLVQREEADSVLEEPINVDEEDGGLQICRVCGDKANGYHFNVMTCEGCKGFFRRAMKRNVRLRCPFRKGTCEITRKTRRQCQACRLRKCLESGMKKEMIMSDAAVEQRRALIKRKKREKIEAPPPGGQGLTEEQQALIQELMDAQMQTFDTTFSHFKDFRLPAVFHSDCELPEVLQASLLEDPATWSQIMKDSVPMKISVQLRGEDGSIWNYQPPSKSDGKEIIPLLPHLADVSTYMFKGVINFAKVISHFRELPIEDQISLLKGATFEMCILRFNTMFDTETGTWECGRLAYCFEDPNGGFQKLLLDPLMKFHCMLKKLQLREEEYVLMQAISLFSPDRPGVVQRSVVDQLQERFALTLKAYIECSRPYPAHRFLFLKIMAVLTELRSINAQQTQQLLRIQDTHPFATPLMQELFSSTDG

[3] = qHTS assay for small molecule activators of the human pregnane X receptor (PXR) signaling pathway (AID 720659; call rule not given here; further: 0% is about no effect)
[4] = at 45.9 µM (top of the series), tumour line B
[5] = at 45.9 µM (top of the series), tumour line D

C[C@@H](O)[C@H](N)C(=O)N1CCC[C@H]1C(=O)N1CCC[C@H]1C(=O)N[C@H](C(N)=O)[C@@H](C)O (H-TPPT-NH2)
inactive: activity change, negative = cytotoxicity (OV90) -0.207% [at 11.6 µM] | activity change, negative = cytotoxicity (PA-1) -4.12% [at 11.6 µM] | activity change, negative = cytotoxicity (Tov-21-G) 0.205% [at 11.6 µM] | activity change, negative = cytotoxicity (Tov112D) 6.35% [at 11.6 µM]

Nc1c(Br)cc(Br)cc1CNC1CCC(O)CC1 (stereo not given)
inactive: Potency (OV90) | Potency (PA-1) | Potency (SKOV3) | Potency (Tov-21-G) | Potency (Tov112D) | activity, negative = cell killing [1, 4] -15.5% | activity, negative = cell killing [1, 5] -18.1% | activity, negative = cell killing ([1]; at 46.1 µM (top of the series), tumour line C) -10.6% | Potency (astro)
active: Potency ([1]; tumour line A) 14.1 µM

Cn1c(=O)cc(N2CCCC(N)C2)n(Cc2ccccc2C#N)c1=O (stereo not given)
inactive: Potency (OV90) | Potency (PA-1) | Potency (SKOV3) | Potency (Tov112D)

Cc1ccc(Sc2cncc3sc(C(N)=O)cc23)cc1
inactive: Potency (OV90) | Potency (PA-1) | Potency (SKOV3) | Potency (Tov112D)

CC1=C2[C@@H]([C@H](C)CC[C@H]2/C=C(\C)C(=O)O)[C@H](O)C1
inactive: Potency (OV90) | Potency (PA-1) | Potency (SKOV3) | Potency (Tov-21-G) | Potency (Tov112D) | max response [2] -1.26% | outcome [3]

CCN[C@@H]1C[C@H](N)[C@@H](O[C@H]2OC(CN)=CC[C@H]2N)[C@H](O)[C@H]1O[C@H]1OC[C@](C)(O)[C@H](NC)[C@H]1O
inactive: Potency (OV90) | Potency (PA-1) | Potency (Tov-21-G) | Potency (Tov112D)

O=C(O)C[C@@H](NC(=O)c1cc(-c2ccc(-c3ccncc3)cc2)cs1)c1ccccc1
inactive: Potency (OV90) | Potency (PA-1) | Potency (SKOV3) | Potency (Tov112D)

C[C@H]1[C@H](C)CC[C@]2(C(=O)O)CC[C@]3(C(=O)O)C(=CCC4[C@@]5(C)CC[C@H](O[C@@H]6O[C@H](C)[C@@H](O)[C@H](O)[C@H]6O)C(C)(C)C5CC[C@]43C)[C@H]12 (stereo not given in full)
inactive: Potency (OV90) | Potency (PA-1) | Potency (Tov-21-G) | Potency (Tov112D)

CC1CCC23COC(=O)C2=CC(O)CC3C1(C)CCC1=CC(=O)OC1O (stereo not given)
inactive: Potency (OV90) | Potency (PA-1) | Potency (Tov-21-G) | Potency (Tov112D)

CC1NC(=O)CNC(=O)C(C(C)C)NC(=O)C2CCCN2C(=O)C(C(C)C)NC(=O)C(Cc2c[nH]c3ccccc23)NC1=O (stereo not given) (cyclo(GAWVPV); configuration not given here)
inactive: Potency (OV90) | Potency (PA-1) | Potency (Tov-21-G) | Potency (Tov112D)

CC1(C)CCCC2(C)C(CO)C3CCC2C31 (stereo not given)
inactive: Potency (OV90) | Potency (PA-1) | Potency (Tov-21-G) | Potency (Tov112D)

O=C(O)C[C@H]1CCC(=O)[C@@H]1C/C=C\CCOC1OC(CO)C(O)C(O)C1O (stereo not given in full)
inactive: Potency (OV90) | Potency (PA-1) | Potency (Tov-21-G) | Potency (Tov112D)

COC(=O)C1C(CC(C)=O)C=CC(O)C12Oc1cc(C)cc(O)c1C2=O (stereo not given)
inactive: Potency (OV90) | Potency (PA-1) | Potency (Tov-21-G) | Potency (Tov112D)

CCC(=O)O[C@]1(C(=O)CCl)[C@@H](C)C[C@H]2[C@@H]3C[C@H](F)C4=CC(=O)C=C[C@]4(C)[C@@]3(F)[C@@H](O)C[C@@]21C
inactive: Potency (OV90) | Potency (PA-1) | Potency (SKOV3) | Potency (Tov-21-G) | Potency (Tov112D) | activity, negative = cell killing [1, 4] -14.4% | activity, negative = cell killing [1, 5] -33.8% | Potency (astro)

COC(=O)[C@@H]1C2CC3c4[nH]c5ccccc5c4CCN3CC2CC[C@@H]1O (stereo not given in full)
inactive: Potency (OV90) | Potency (PA-1) | Potency (Tov-21-G) | Potency (Tov112D)

COC1CCCC/C(C)=C/C2C=C(C)C(C)C3C(CC(C)C)NC(=O)C23C(=O)C1 (stereo not given)
inactive: Potency (OV90) | Potency (PA-1) | Potency (Tov-21-G) | Potency (Tov112D)

COC(=O)C1=CO[C@@H](O[C@@H]2O[C@H](CO)[C@@H](O)[C@H](O)[C@H]2O)[C@@H]2[C@@H](C(=O)OC)[C@@H](O)C(O)[C@H]12 (stereo not given in full)
inactive: Potency (OV90) | Potency (PA-1) | Potency (Tov-21-G) | Potency (Tov112D)

O=C(c1ccc(F)cc1)C1CCN(CCn2c(=O)nc3n(c2=O)CCCC3)CC1
inactive: Potency (OV90) | Potency (PA-1) | Potency (Tov-21-G) | Potency (Tov112D)

O=C(c1ccc(NS(=O)(=O)c2cccc3cccnc23)cc1)N1CCN(CC2CC2)CC1
inactive: Potency (OV90) | Potency (PA-1) | Potency (Tov-21-G) | Potency (Tov112D)

COC(=O)C1C(c2ccc(O)cc2)C(C(=O)OC)C1c1ccc(O)cc1 (stereo not given)
inactive: Potency (OV90) | Potency (PA-1) | Potency (Tov-21-G) | Potency (Tov112D)

FC(F)(F)c1cc(C(F)(F)F)c2ccc3nc(-c4nnco4)cn3c2n1
inactive: Potency (OV90) | Potency (PA-1) | Potency (Tov-21-G) | Potency (Tov112D)

CC1(C)CCC[C@@]2(C)[C@H]1[C@H](O)C=C1COC(=O)[C@@]12O
inactive: Potency (OV90) | Potency (PA-1) | Potency (Tov-21-G) | Potency (Tov112D)

C[C@@H]1O[C@@H](O[C@H]2[C@H](OC(=O)[C@]34CCC(C)(C)C[C@H]3C3=CCC5[C@@]6(C)C[C@H](O)[C@H](O[C@@H]7O[C@H](CO[C@@H]8OC[C@H](O)[C@H](O)[C@H]8O)[C@@H](O)[C@H](O)[C@H]7O)C(C)(C)C6CC[C@@]5(C)[C@]3(C)C[C@H]4O)OC[C@@H](O)[C@@H]2O)[C@H](O)[C@H](O[C@@H]2OC[C@](O)(CO)[C@H]2O)[C@H]1O[C@@H]1OC[C@H](O)[C@H](O[C@@H]2OC[C@@H](O)[C@H](O)[C@H]2O)[C@H]1O (stereo not given in full)
inactive: activity change, negative = cytotoxicity (OV90) -1.75% [at 6.55 µM] | activity change, negative = cytotoxicity (PA-1) 9.54% [at 6.55 µM] | activity change, negative = cytotoxicity (Tov-21-G) -3.09% [at 6.55 µM] | activity change, negative = cytotoxicity (Tov112D) 5.07% [at 6.55 µM]
